From the supplement of paper PMC12669032 come the findings set out here.

This experiment deals with Escherichia coli IAI1. In words: growth AUC relative to DMSO control (median of replicates) (fraction); higher = more growth (less inhibition), active = hit call of the paper. The settings on record: 20 µM; 24 h. An outline of the steps:
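Gut bacterial monocultures were grown anaerobically at 37 °C in mGAM, starting at OD600 0.05, with 20 µM compound (1% DMSO) in round-bottom 96-well plates under pierced gas-permeable seals. OD600 was read hourly for 24 h. Area under the growth curve (minimum OD set to 0) was normalised to the plate median of DMSO controls, or to row and column medians on the industrial chemical plate. The value is the median of three biological replicates grown on separate days.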
`O=C(O)C1(O)c2ccccc2-c2ccc(Cl)cc21` (stereo unspecified): the “growth AUC” value is 0.975 (inactive).

Consider `O=C(O)C(F)(F)C(F)(F)C(F)(F)C(F)(F)C(F)(F)C(F)(F)C(F)(F)F`, for which the “growth AUC” value is 0.998 (inactive). Take `COP(=O)(OC)OC=C(Cl)Cl`: the “growth AUC” value was 1.02 (inactive).

Consider `CCCN(CC)CC1COC2(CCC(C(C)(C)C)CC2)O1` (stereo unspecified), for which the “growth AUC” value was 0.959 (inactive).

In the case of `CCOP(=O)(SC(C)CC)N1CCSC1=O` (stereo unspecified), the “growth AUC” value was 0.986 (inactive). Take `O=NN(CCO)CCO`: the “growth AUC” value was 1 (inactive). Take `CSc1nc(N=[N+]=[N-])nc(NC(C)C)n1`: the “growth AUC” value is 1.01 (inactive).

As to `COP(=O)(OC)Oc1ccc(S(C)=O)c(C)c1` (stereo unspecified), the “growth AUC” value is 0.987 (inactive). With `O=C(Nc1ccccc1)N(Cc1ccc(Cl)cc1)C1CCCC1`, the “growth AUC” value is 0.99 (inactive). For `CC(C)OC(=O)C(C(=O)OC(C)C)=C1SCCS1` the value was 0.988 (inactive). Take `CCC(C)[C@H]1O[C@]2(C=C[C@@H]1C)C[C@@H]1C[C@@H](C/C=C(\C)[C@@H](O[C@H]3C[C@H](OC)[C@@H](O[C@H]4C[C@H](OC)[C@@H](O)[C@H](C)O4)[C@H](C)O3)[C@@H](C)/C=C/C=C3\CO[C@@H]4[C@H](O)C(C)=C[C@@H](C(=O)O1)[C@]34O)O2.CO[C@H]1C[C@H](O[C@H]2[C@H](C)O[C@@H](O[C@@H]3/C(C)=C/C[C@@H]4C[C@@H](C[C@]5(C=C[C@H](C)[C@@H](C(C)C)O5)O4)OC(=O)[C@@H]4C=C(C)[C@@H](O)[C@H]5OC/C(=C\C=C\[C@@H]3C)[C@]54O)C[C@@H]2OC)O[C@@H](C)[C@@H]1O` (stereo partly specified): the “growth AUC” value is 1.01 (inactive).
